Screen size: about 340,000 compounds; about 990 (0.29%) were called active. Rule as the data show it: active = activation above about 18%; inactive = the rest. Only a selection was taken, and actives are over-represented in it overall.
biological target: Mu-type opioid receptor (Homo sapiens) + Delta-type opioid receptor (Homo sapiens) (UniProt P35372+P41143); experiment: agonists of OPRM1-OPRD1 heterodimerization, primary screen, cell-based, luminescence (AID 504326); conditions: cells, at 9.3 µM, stronger effect = higher value;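 also: 0% = vehicle-treated cells and 100% = reference agonist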
Sequence (P35372 whole entry, looked up): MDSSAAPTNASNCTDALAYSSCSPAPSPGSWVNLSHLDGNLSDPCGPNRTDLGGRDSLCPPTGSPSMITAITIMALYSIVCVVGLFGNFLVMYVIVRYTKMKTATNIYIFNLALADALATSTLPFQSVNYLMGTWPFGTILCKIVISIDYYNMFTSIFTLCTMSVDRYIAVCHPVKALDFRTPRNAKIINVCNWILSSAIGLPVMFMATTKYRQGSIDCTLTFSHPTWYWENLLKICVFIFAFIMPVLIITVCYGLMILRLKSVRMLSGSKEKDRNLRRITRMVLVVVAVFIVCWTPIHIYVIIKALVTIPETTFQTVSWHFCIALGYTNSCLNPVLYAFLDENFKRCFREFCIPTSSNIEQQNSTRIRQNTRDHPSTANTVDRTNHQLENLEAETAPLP
Sequence (P41143 whole entry, looked up): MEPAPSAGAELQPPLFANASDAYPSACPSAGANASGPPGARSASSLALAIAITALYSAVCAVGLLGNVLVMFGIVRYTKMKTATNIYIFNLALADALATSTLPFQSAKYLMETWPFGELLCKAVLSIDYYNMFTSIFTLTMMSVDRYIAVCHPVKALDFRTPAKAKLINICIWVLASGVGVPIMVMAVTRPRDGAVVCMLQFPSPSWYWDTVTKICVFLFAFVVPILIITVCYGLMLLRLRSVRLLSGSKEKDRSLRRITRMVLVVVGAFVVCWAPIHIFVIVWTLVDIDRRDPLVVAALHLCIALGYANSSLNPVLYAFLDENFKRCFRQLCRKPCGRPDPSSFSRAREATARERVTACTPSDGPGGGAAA

activation, inactive:
COc1ccccc1CNC(=O)c1ccc(Cl)c(S(=O)(=O)N2CCCC2)c1 -1.63%, C[C@H]1CCC(=O)N([C@H](CSc2ccccc2)Cc2ccccc2)CC1 2.5%, CC(=O)c1ccc(S(=O)(=O)Nc2ccc(C(=O)NCC(c3ccccc3)N(C)C)cc2)cc1 (configuration not stated) 0.68%, CCN1CCC2(CC1)N=C(c1ccc(F)cc1)C(=S)N2C(=O)c1ccc(C)cc1 13.8%, O=C1C=C(NS(=O)(=O)c2ccccc2)C(=O)c2ccccc21 1.48%, Cc1ccc(CNC(=O)[C@@H](NC(=O)Cc2ccccc2)C(C)C)cc1 2.39%, CCc1ccc(N(CC(=O)NCc2cccnc2)S(=O)(=O)c2ccccc2)cc1 -1.13%, COc1ccc(N2C(=O)c3ccccc3NC2c2ccc(OC)c(CN3CCOCC3)c2)cc1 (configuration not stated) -3.57%, CCC(C(=O)OCC(=O)Nc1c(Cl)cc(Cl)cc1Cl)c1ccccc1 (configuration not stated) 6.24%, O=C1c2cccc3c([N+](=O)[O-])ccc(c23)C(=O)N1CC1CCCO1 (configuration not stated) 2.93%, Cc1cc(C)c(S(=O)(=O)N2C=CC(C(F)(F)F)=NCC2)c(C)c1 0.24%, CC1=NNC(=O)C1CCC(=O)N/N=C\c1ccc(Cl)c(Cl)c1 (configuration not stated) -0.87%, CCOC(=O)CC(NC(=O)C1c2ccccc2Oc2ccccc21)c1ccc(C)cc1 (configuration not stated) -2.87%, O=C(CC(c1ccccc1)c1ccccc1)NCC(O)c1ccc([N+](=O)[O-])cc1 (configuration not stated) 2.4%, CC(c1ccccn1)N(C)C(=O)c1ccc2nc(Cc3cccc(Cl)c3)oc2c1 (configuration not stated) -0.53%, CC1(C)C(C=C(Cl)Cl)C1C(=O)N(Cc1ccc(Cl)cc1)C1CCS(=O)(=O)C1 (configuration not stated) 0.69%, O=C(NCc1ccccc1)c1onc(CSc2ccncc2)c1C(=O)NCc1ccccc1 -1.19%, COc1cc(/C=N/NC(=O)c2ccoc2C)ccc1OCCN1CCCCC1 -0.79%, COc1cc(C(=O)N(Cc2ccc(N(C)C)cc2)C2CCS(=O)(=O)C2)cc(OC)c1OC (configuration not stated) -1.82%, CCCCN(C(=O)COc1ccc(NC(C)=O)cc1)C1CCS(=O)(=O)C1 (configuration not stated) -1.71%, O=C(NCc1cn2ccsc2n1)Nc1cccc(Cl)c1 -4.06%, CCOC(=O)N1CCN(c2c(NCCN3CCN(c4ccccc4F)CC3)c(=O)c2=O)CC1 -1.83%, Cc1c(NC(=O)C(C)OC(=O)c2c3c(nc4ccccc24)CCC(C)C3)c(=O)n(-c2ccccc2)n1C (configuration not stated) -2.46%, C=CCOc1c2ccc(C(=O)N(CC)c3ccc(OC)cc3)cc2nn1C 0.36%, CC(=O)NC(NC(=S)Nc1c(C)n(C)n(-c2ccccc2)c1=O)C(Cl)(Cl)Cl (configuration not stated) -0.74%, O=S(=O)(c1ccc(Br)cc1)N1CCC(c2nc3ccccc3[nH]2)CC1 1.07%, Cc1ccc(CCN2CC(C(=O)NCCc3ccccc3)CC2=O)cc1 (configuration not stated) -2.88%, COC(=O)C1=C(O)/C(=C/c2ccc(OCC(=O)Nc3ccccc3)cc2)N=C1C -3.18%, Nc1c(Cl)cc(S(N)(=O)=O)cc1S(N)(=O)=O -5.23%, CC(OC(=O)c1ccc([N+](=O)[O-])cc1)C(=O)NCC1CCCCC1 (configuration not stated) 0.26%, CCOC(=O)c1ccccc1OC(=O)Oc1ccccc1C(=O)OCC -2.83%, COc1ccc(NC(=O)CCCN2C(=O)C(c3ccccc3)Oc3cccnc32)cc1 (configuration not stated) 2.07%, COc1cccc(-n2c(SCC(=O)NC3CCCCC3)nc3n[nH]c(C)c3c2=N)c1 0.14%, COc1ccc2c(CC(=O)NNC(=O)c3ccccc3F)coc2c1 -0.31%, COC(=O)C1=C(C)N(C)C(=S)NC1c1cc(OC)ccc1OC (configuration not stated) 1.16%, COC(=O)CCCC1=CC2=C(c3ccccc3)C(=O)C(C)(OC(=O)C3CCCC3)C(=O)C2=CN1c1ccc(OC)cc1 (configuration not stated) -1.53%, c1ccc(-c2ccccc2OCCN2CCCCC2)cc1 -3.6%, Cc1ccc(N=C2NC(=O)c3cccc([N+](=O)[O-])c32)cc1 -1.31%, O=C(NC1CCC(O)CC1)c1ccc(S(=O)(=O)NCc2ccco2)cc1 (configuration not stated) -2.16%, CCN1C(=NCCc2cccnc2)N[C@@H](c2ccccc2)C(C(=O)OC)=C1C 0.22%, CCSC1=C(C#N)C(=O)n2c1cc1c2CCCC1 -1.61%, CCOc1ccc(NC(=O)C2CC(=O)N=C(N)S2)cc1 (configuration not stated) -2.05%, CCOc1ccc(NC(=O)CCS(=O)(=O)c2cccc3nsnc23)cc1 -1.59%, O=C(NCCc1ccc2c(c1)OCCO2)c1cc2ccccc2o1 -0.68%, N#C/C(=C(/O)Cc1cccc2ccccc12)c1nc2ccccc2s1 -0.06%

activation, active:
COc1cc(/C=N/NC(=O)Nc2ccccc2)ccc1OCCOc1ccccc1C 28%, Cc1ccc(NC(=S)NC(NC(=O)Cc2cccc3ccccc23)C(Cl)(Cl)Cl)cc1 (configuration not stated) 43.3%, CN(C)C(CNC(=O)c1ccc(S(=O)(=O)NCc2ccco2)cc1)c1ccccc1 (configuration not stated) 20.7%, CCOC(=O)c1c(C)[nH]c2c1-c1ccccc1C(=O)C2=O 22.6%, Cc1ccc(CN(C(=O)c2sc3ccccc3c2Cl)C2CCS(=O)(=O)C2)cc1 (configuration not stated) 26.2%, CCc1ccc(C(CNc2nc(C(F)(F)F)nc3ccccc23)N(C)C)cc1 (configuration not stated) 81.6%, Cc1ccc(Nc2ccccc2N)cc1 21.4%, O=C(CCl)N(Cc1cccc([N+](=O)[O-])c1)c1cccc(Cl)c1 31.3%, COc1ccc(C(CNCC(=O)Nc2ccccc2F)N(C)C)cc1 (configuration not stated) 149%, O=C1N/C(=C/c2cccs2)C(=O)N1Cc1ccc(F)cc1 18.9%, Clc1ccc(COn2c(-c3ccc(Cl)cc3Cl)nc3ncccc32)cc1 55.9%, COc1ccc(SC[C@H](Cc2ccccc2)N2CCN(CCc3ccccc3)CCC2=O)cc1 26.4%

From PubChem BioAssay AID504326 (The Scripps Research Institute Molecular Screening Center, 2011)
